# PubChem BioAssay (EPA / NIEHS)
# A structure can be active in one record and inactive in another. The source made the active and inactive calls. Rule for the calls: active = hit-call score of the fitted dose curve at least 0.9, where 1 is the maximum; inactive = score below 0.9.
# Legend:
# [1] = read-out: Human Leukocyte Antigen - DR isotype (HLADR), HLA-DRA (gene 3122); experiment: BSK_BE3C_HLADR: BioMAP Diversity Plus: BE3C Assay for Human Leukocyte Antigen - DR isotype (HLADR) Biomarker Activity (AID 2283032); conditions: primary human bronchial epithelial cells; actives raise or lower the signal
# How it was run: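 Signal came from an ELISA for HLA-DR in human bronchial epithelial primary cells harvested 24 h after treatment; gain- and loss-of-signal fitting used DMSO controls as reference.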
# [2] = read-out: Vascular cell adhesion molecule 1 (VCAM1), VCAM1 (gene 7412); experiment: BSK_4H_VCAM1: BioMAP Diversity Plus: 4H Assay for Vascular cell adhesion molecule 1 (VCAM1) Biomarker Activity (AID 2283033); conditions: primary human endothelial cells (HUVEC); actives raise or lower the signal;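 for outcome: cell-surface VCAM-1 protein measured by ELISA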
# How it was run: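 Endpoint derived from bidirectional fitting against DMSO controls of VCAM-1 ELISA signal in umbilical vein endothelial cells sampled at 24 h following treatment.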
# [3] = read-out: Interferon-gamma inducible Protein 10 (IP10), CXCL10 (gene 3627); experiment: BSK_BE3C_IP10: BioMAP Diversity Plus: BE3C Assay for Interferon-gamma inducible Protein 10 (IP10) Biomarker Activity (AID 2283034); conditions: primary human bronchial epithelial cells; actives raise or lower the signal
# How it was run: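 Using primary human bronchial epithelial cultures, the assay captures IP-10 by ELISA one day (24 h) after exposure. Parallel SRB staining of total protein flags overt cytotoxicity. Fits run bidirectionally relative to DMSO.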
# [4] = read-out: Monokine induced gamma interferon (MIG), CXCL9 (gene 4283); experiment: BSK_BE3C_MIG: BioMAP Diversity Plus: BE3C Assay for Monokine induced gamma interferon (MIG) Biomarker Activity (AID 2283035); conditions: primary human bronchial epithelial cells; actives raise or lower the signal;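 note: MIG protein measured by ELISA in BE3C cultures after 24 h of dosing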
# How it was run: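 ELISA read-out of MIG in human lung bronchial epithelial primary cultures, 24 h post-dosing. Bidirectional curve fit vs DMSO baseline.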
# [5] = read-out: Transforming growth factor beta 1 (TGFb1), TGFB1 (gene 7040); experiment: BSK_BE3C_TGFb1: BioMAP Diversity Plus: BE3C Assay for Transforming growth factor beta 1 (TGFb1) Biomarker Activity (AID 2283036;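 note: TGF-b1 protein level measured by ELISA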); conditions: primary human bronchial epithelial cells; actives raise or lower the signal
# How it was run: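 In this human primary bronchial epithelial system, an ELISA quantified TGF-b1 one day after dosing. Endpoint changes in either direction were fitted relative to DMSO.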
# [6] = read-out: Plasminogen activator inhibitor-1 (PAI1), SERPINE1 (gene 5054); experiment: BSK_BE3C_PAI1: BioMAP Diversity Plus: BE3C Assay for Plasminogen activator inhibitor-1 (PAI1) Biomarker Activity (AID 2283037); conditions: primary human bronchial epithelial cells; actives raise or lower the signal
# How it was run: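 PAI-1 biomarker levels in treated human bronchial epithelial cells are determined by ELISA at 24 h. Both increases and decreases relative to DMSO are fitted.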
# [7] = read-out: Urokinase-type plasminogen activator receptor (uPAR), PLAUR (gene 5329); experiment: BSK_BE3C_uPAR: BioMAP Diversity Plus: BE3C Assay for Urokinase-type plasminogen activator receptor (uPAR) Biomarker Activity (AID 2283039); conditions: primary human bronchial epithelial cells; actives raise or lower the signal;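 note: uPAR protein level measured by ELISA on the cells; cells exposed to compound for one day before measurement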
# How it was run: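 A uPAR ELISA serves as the readout, taken 24 h after treating primary human bronchial epithelial cells. Responses in either direction are fitted against DMSO, which defines baseline activity.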
# [8] = read-out: Interleukin-6 (IL6), IL6 (gene 3569); experiment: BSK_CASM3C_IL6: BioMAP Diversity Plus: CASM3C Assay for Interleukin-6 (IL6) Biomarker Activity for (AID 2283040); conditions: primary human coronary artery smooth muscle cells; actives raise or lower the signal
# [9] = read-out: Tissue plasminogen activator (tPA), PLAT (gene 5327); experiment: BSK_BE3C_tPA: BioMAP Diversity Plus: BE3C Assay for Tissue plasminogen activator (tPA) Biomarker Activity (AID 2283041); conditions: primary human bronchial epithelial cells; actives raise or lower the signal;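 for outcome: tPA level quantified by ELISA one day after compound addition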
# How it was run: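 Bidirectional curve fitting relative to DMSO defined activity, with tPA detected by ELISA in chemically treated human bronchial epithelial primary cells at 24 hours.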
# [10] = read-out: Interleukin-8 (IL8), CXCL8 (gene 3576); experiment: BSK_CASM3C_IL8: BioMAP Diversity Plus: CASM3C Assay for Interleukin-8 (IL8) Biomarker Activity (AID 2283042); conditions: primary human coronary artery smooth muscle cells; actives raise or lower the signal;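 note: IL-8 protein level quantified by ELISA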
# [11] = read-out: Human Leukocyte Antigen - DR isotype (HLADR), HLA-DRA (gene 3122); experiment: BSK_CASM3C_HLADR: BioMAP Diversity Plus: CASM3C Assay for Human Leukocyte Antigen - DR isotype (HLADR) Biomarker Activity (AID 2283043); conditions: primary human coronary artery smooth muscle cells; actives raise or lower the signal;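 note: cell-surface HLA-DR protein level quantified by ELISA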
# [12] = read-out: Macrophage colony-stimulating factor (MCSF), CSF1 (gene 1435); experiment: BSK_CASM3C_MCSF: BioMAP Diversity Plus: CASM3C Assay for Macrophage colony-stimulating factor (MCSF) Biomarker Activity (AID 2283044); conditions: primary human coronary artery smooth muscle cells; actives raise or lower the signal;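 note: M-CSF protein amount quantified by ELISA after 24 h exposure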
# [13] = read-out: Low-density lipoprotein receptor (LDLR), LDLR (gene 3949); experiment: BSK_CASM3C_LDLR: BioMAP Diversity Plus: CASM3C Assay for Low-density lipoprotein receptor (LDLR) Biomarker Activity (AID 2283045); conditions: primary human coronary artery smooth muscle cells; actives raise or lower the signal;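 note: LDLR protein level on the cell surface quantified by ELISA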
# [14] = read-out: Monocyte Chemoattractant Protein-1 (MCP1), CCL2 (gene 6347); experiment: BSK_CASM3C_MCP1: BioMAP Diversity Plus: CASM3C Assay for Monocyte Chemoattractant Protein-1 (MCP1) Biomarker Activity (AID 2283046); conditions: primary human coronary artery smooth muscle cells; actives raise or lower the signal;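 note: MCP-1 level quantified by ELISA 24 h after dosing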
# [15] = BSK_CASM3C_Proliferation: Cell Proliferation Assessment in the BioMAP Diversity Plus: CASM3C Assay (AID 2283047); conditions: primary human coronary artery smooth muscle cells;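 note: sulforhodamine B total protein stain as relative cell number at 560 nm; sub-confluent cells exposed 48 h before staining; fitted both ways against DMSO so gain or loss of cell number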
# [16] = read-out: Monokine induced gamma interferon (MIG), CXCL9 (gene 4283); experiment: BSK_CASM3C_MIG: BioMAP Diversity Plus: CASM3C Assay for Monokine induced gamma interferon (MIG) Biomarker Activity (AID 2283048); conditions: primary human coronary artery smooth muscle cells; actives raise or lower the signal;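 note: MIG protein level measured by ELISA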
# [17] = read-out: serum amyloid A (SAA), SAA1 (gene 6288); experiment: BSK_CASM3C_SAA: BioMAP Diversity Plus: CASM3C Assay for serum amyloid A (SAA) Biomarker Activity (AID 2283049); conditions: primary human coronary artery smooth muscle cells; actives raise or lower the signal;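 note: SAA protein level quantified by ELISA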
# [18] = BSK_CASM3C_SRB: Viability Assessment in the BioMAP Diversity Plus: CASM3C Assay (AID 2283050); conditions: primary human coronary artery smooth muscle cells;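 note: cells exposed to compound for 24 h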
# [19] = read-out: Thrombomodulin, THBD (gene 7056); experiment: BSK_CASM3C_Thrombomodulin: BioMAP Diversity Plus: CASM3C Assay for Thrombomodulin Biomarker Activity (AID 2283051); conditions: primary human coronary artery smooth muscle cells; actives raise or lower the signal;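 note: thrombomodulin protein level measured by ELISA 24 h after dosing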
structure (smiles),measurement,setting,value
CC(C=O)Cc1ccc(C(C)(C)C)cc1 (stereo not drawn),AC50,[1],28.9 µM (active)
same,AC50,[2],34.5 µM (active)
same,AC50,[3],29.7 µM (active)
same,outcome,[4],inactive
same,outcome,[5],inactive
same,outcome,[6],inactive
same,outcome,[7],inactive
same,AC50,[8],28.5 µM (active)
same,AC50,[9],24.8 µM (active)
same,outcome,[10],inactive
same,AC50,[11],28.8 µM (active)
same,AC50,[12],27.5 µM (active)
same,outcome,[13],inactive
same,AC50,[14],30.6 µM (active)
same,AC50,[15],32.3 µM (active)
same,AC50,[16],30.7 µM (active)
same,outcome,[17],inactive
same,AC50,[18],31.3 µM (active)
same,outcome,[19],inactive
CCCCCCCCCCCCCCCC(=O)OC/C=C(C)/C=C/C=C(C)/C=C/C1=C(C)CCCC1(C)C,outcome,[1],inactive
same,outcome,[2],inactive
same,outcome,[3],inactive
same,outcome,[4],inactive
same,outcome,[5],inactive
same,outcome,[6],inactive
same,outcome,[7],inactive
same,outcome,[8],inactive
same,outcome,[9],inactive
same,outcome,[10],inactive
same,outcome,[11],inactive
same,outcome,[12],inactive
same,outcome,[13],inactive
same,outcome,[14],inactive
same,outcome,[15],inactive
same,outcome,[16],inactive
same,outcome,[17],inactive
same,outcome,[18],inactive
same,outcome,[19],inactive
CC(=O)c1c(C)c([N+](=O)[O-])c(C(C)(C)C)c([N+](=O)[O-])c1C,outcome,[1],inactive
same,outcome,[2],inactive
same,outcome,[3],inactive
same,outcome,[4],inactive
same,outcome,[5],inactive
same,outcome,[6],inactive
same,outcome,[7],inactive
same,outcome,[8],inactive
same,outcome,[9],inactive
same,outcome,[10],inactive
same,outcome,[11],inactive
same,outcome,[12],inactive
same,outcome,[13],inactive
same,outcome,[14],inactive
same,outcome,[15],inactive
same,outcome,[16],inactive
same,outcome,[17],inactive
same,outcome,[18],inactive
same,outcome,[19],inactive
CC(CN=Cc1ccccc1O)N=Cc1ccccc1O (stereo not drawn),outcome,[1],inactive
same,outcome,[2],inactive
same,outcome,[3],inactive
same,outcome,[4],inactive
same,outcome,[6],inactive
same,outcome,[7],inactive
same,AC50,[8],8.95 µM (active)
same,outcome,[8],inactive
same,AC50,[9],8.3 µM (active)
same,outcome,[9],inactive
same,outcome,[10],inactive
same,outcome,[11],inactive
same,outcome,[12],inactive
same,AC50,[13],20 µM (active)
same,outcome,[13],inactive
same,outcome,[14],inactive
same,AC50,[15],1.64 µM (active)
same,outcome,[15],inactive
same,outcome,[16],inactive
same,outcome,[17],inactive
same,outcome,[18],inactive
same,outcome,[19],inactive
COc1cc(Cl)c(OC)cc1N,outcome,[1],inactive
same,outcome,[2],inactive
same,outcome,[3],inactive
same,outcome,[4],inactive
same,outcome,[5],inactive
same,outcome,[6],inactive
same,outcome,[7],inactive
same,outcome,[8],inactive
same,outcome,[9],inactive
same,outcome,[10],inactive
same,outcome,[11],inactive
same,outcome,[12],inactive
same,outcome,[13],inactive
same,outcome,[14],inactive
same,outcome,[15],inactive
same,outcome,[16],inactive
same,outcome,[17],inactive
same,outcome,[18],inactive
same,outcome,[19],inactive
